Data reported in PubChem BioAssay (NCI).
Compounds without any hit were thinned out: in the full panel of roughly 83,000, 20% have a hit.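 Growth was measured after 48 h exposure to one concentration of compound in 96-well plates. Values under 10 count as active.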 A number with no mark means an inactive call. The source made the active and inactive calls.

The compounds below were run on MDA-MB-468 breast (assay: NCI-60 one-dose screen, 48 h (100 = growth as untreated, 0 = no growth, -100 = all killed)). Details: 10 µM unless noted.
`N#Cc1ccc(/C=N/NC(=O)c2[nH]c3ccc(Br)cc3c2-c2ccccc2)s1` was tested, and the growth was 11.4%.
`COc1cc(/C=C\c2cc(OC)c(OC)c(OC)c2)cc(NC(=O)/C=C/c2cc(OC)c(OC)c(OC)c2)c1OC` was tested, and the growth was 36%.
`O=C1CSC(c2cn(-c3ccccc3)nc2-c2ccc(Cl)cc2)N1c1ccccc1` (centres undefined) was tested, and the growth was 104%.
`c1csc(-c2ccc(CNc3c4ccccc4nc4ccccc34)cc2)c1` was tested, and the growth was -72.5% (active).
`O=C(c1cc(-c2ccc(Cl)cc2)nc2ccccc12)N1N=C(c2ccccc2)CC1c1cc(-c2ccccc2)nn1-c1ccccc1` (centres undefined) showed a growth of 89.6%.
`Nc1nc(N)c2c(n1)NC(c1ccccc1)CC(c1ccc(Nc3nc(NCCO)nc(Nc4ccc(Cl)cc4)n3)cc1)=N2` (centres undefined) was tested, and the growth was -70.1% (active).
`CN(C)c1ccc(C2Nc3ccccc3-n3cccc32)cc1` (centres undefined) was tested, and the growth was -50.4% (active).
In the case of `O=S(=O)(NCCCNc1nccc(-c2c(-c3ccc(F)c(O)c3)nc3sccn23)n1)c1ccc(F)cc1`, the growth is reported as -0.153% (active).
`O=C(Nc1ccc(F)cc1)Nc1ccc(Cl)c([N+](=O)[O-])c1` was tested, and the growth was -3.78% (active).
In the case of `CCN(CC)CCn1c2ccc(OC)cc2c2sc3cc(O)ccc3c(=O)c21`, the growth is reported as 60.3%.
In the case of `Cc1cc(Cl)nc(N(CCCNc2ccnc3cc(Cl)ccc23)Cc2ccco2)n1`, the growth is reported as 0.466% (active).
For `c1ccc2c(c1)Oc1cccnc1-n1nccc1-2`, the growth was 94.7%.
Work on `CCCCC1C(=O)N(c2ccccc2)N(c2ccccc2)C1=O` yielded a growth of 99.5%.
With `O=C(Nc1ccc(Oc2ccc(F)cc2)c(Cl)c1)c1cccnn1` the growth was 39.3%.
